89 compounds from PubChem BioAssay AID720540 (National Center for Advancing Translational Sciences (NCATS), 2013) can be followed below.

Each structure is given as a SMILES string. The campaign covered roughly 1,300 compounds. About 460 (35%) were called active. Roughly 39% stayed inconclusive and do not appear here. The list shows a part of the results. Values without a mark were called inactive. Calls come from the whole dose curve; as a rule, active = well fitted inhibition curve with a large enough effect; inconclusive = small, poorly fitted or top-dose-only effect; inactive = flat fitted curve, though single readings scatter.
Potency is the fitted concentration of half-maximal effect.

Chain of Protein phosphatase EYA2 (Homo sapiens) (O00167 whole entry, looked up): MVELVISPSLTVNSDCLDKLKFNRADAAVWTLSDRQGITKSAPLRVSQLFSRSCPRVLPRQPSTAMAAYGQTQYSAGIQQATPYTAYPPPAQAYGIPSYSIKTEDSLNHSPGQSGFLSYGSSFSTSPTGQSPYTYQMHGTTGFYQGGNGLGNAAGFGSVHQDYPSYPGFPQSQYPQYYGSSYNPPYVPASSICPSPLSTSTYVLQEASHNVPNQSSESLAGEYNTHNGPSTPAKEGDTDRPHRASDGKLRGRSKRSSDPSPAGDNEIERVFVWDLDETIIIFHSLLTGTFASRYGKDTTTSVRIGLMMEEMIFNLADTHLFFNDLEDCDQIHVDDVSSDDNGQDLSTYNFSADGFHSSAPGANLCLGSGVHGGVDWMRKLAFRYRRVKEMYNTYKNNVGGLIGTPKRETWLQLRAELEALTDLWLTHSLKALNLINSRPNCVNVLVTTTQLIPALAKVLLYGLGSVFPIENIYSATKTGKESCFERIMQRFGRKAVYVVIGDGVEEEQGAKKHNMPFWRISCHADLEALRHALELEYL

This experiment concerns the target Protein phosphatase EYA2 (Homo sapiens) (UniProt O00167). The experiment can be described thus: qHTS for Inhibitors of the Phosphatase Activity of Eya2: Confirmatory Assay for Cherry-picked Compounds.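 For activity change, negative = inhibition: 0% = DMSO wells and -100% = EGTA control giving full inhibition.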 Note: nearly all actives have a fitted effect of over 65% in size. As to conditions: purified EYA2 phosphatase activity, qHTS confirmation; series mostly up to 46.1 µM; activity change, negative = inhibition: at the top concentration. In a few lines:
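Eya2 (0.2 uM working solution) preincubated 10 min at room temperature with compound in pH 7.5 HEPES buffer with MgCl2, BSA, DTT. OMFP added (50 uM working solution), 10 min more; fluorescence 485/525 nm, normalized to EGTA and DMSO.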
With `COc1ccc(NC(=O)c2ccc(COc3ccccc3)o2)c(OC)c1`, the “activity change, negative = inhibition” value is -18.8%.

On to `O=C(O)CCc1c2ccc(=O)c(O)c-2oc2c(O)c(O)ccc12`, for which the Potency was 1.69 µM (active).

Regarding `COCCNC(=O)c1cccc(OC2CCN(Cc3ccc(F)cc3OC)CC2)c1`, the “activity change, negative = inhibition” value is -8.43%.

For the compound `O=c1[nH][nH]cc1C=Nc1cc(Cl)ccc1O`, the Potency was 5.36 µM (active).

Take `CC1CCC(=NNc2ccc(C(F)(F)F)cc2[N+](=O)[O-])CC1` (centres undefined): the Potency was 7.57 µM (active).

Take `COc1cc(OC)c(NC(=O)CN(C)S(=O)(=O)c2ccc(-c3ccc(=O)[nH]n3)s2)cc1Cl`: the Potency was 4.26 µM (active).

With `O=C(Nc1ccc(F)cc1)c1nc[nH]c1C(=O)O`, the Potency is 15.1 µM (active).

As for `O=C(CSc1nnc(CNC(=O)c2ccccc2)o1)Nc1nccs1`, the “activity change, negative = inhibition” value was -23.7%.

Regarding `O=C(O)c1ccc(Nc2nc(-c3ccccc3)nc3ccccc23)cc1`, the Potency is 8.49 µM (active).

Turning to `O=C(Oc1ccc(C(=S)N2CCOCC2)cc1)c1cccc([N+](=O)[O-])c1`, the Potency was 7.57 µM (active).

For `Cc1cc(NC(=O)CSc2nnc(Nc3ccccc3F)s2)no1`, the “activity change, negative = inhibition” value is -3.99%.

`COc1ccccc1NC(=O)c1ccc(NC(=O)Cc2n[nH]c(=O)c3ccccc23)cc1`: the “activity change, negative = inhibition” value is -15.9%.

`Cc1cccc(N2CCN(C(=O)C3COc4ccccc4O3)CC2)c1C` (centres undefined): the “activity change, negative = inhibition” value was -9.42%.

Turning to `COCc1cc(O)c(O)c(O)c1-c1c(COC)cc(O)c(O)c1O`, the “activity change, negative = inhibition” value is -12.3%.

Take `Nc1nc2c(c(=O)[nH]1)C(c1ccccc1)C1=C(N2)c2ccccc2C1=O` (centres undefined): the Potency was 1.69 µM (active).

`O=C(Oc1ccc(C(=S)N2CCOCC2)cc1)c1ccccc1F`: the Potency is 6.01 µM (active).

For the compound `CN(C)S(=O)(=O)c1cccc(NC(=O)COc2ccccc2C(=O)Nc2ccccc2)c1`, the Potency is 13.5 µM (active).

With `CCOC(=O)c1ncccc1NC(=O)CC(=O)Nc1cccnc1C(=O)OCC`, the Potency was 3.79 µM (active).

Regarding `CC(C)Cc1nc2oc3c(=O)[nH]cnc3c2c2c1CCC2`, the Potency is 19 µM (active).

For the compound `CCCC(=O)NC(=S)Nc1sc2c(c1C(N)=O)CCC2`, the “activity change, negative = inhibition” value was 0.48%.

Take `CCOc1ccc(Nc2nc(N)nc(CN(C)C3CCCCC3)n2)cc1`: the “activity change, negative = inhibition” value is -11.1%.

In the case of `COc1ccc(CNC(=O)C2CCN(S(=O)(=O)c3ccc4nc5c(c(C(=O)O)c4c3)CCCC5)CC2)cc1`, the Potency was 15.1 µM (active).

For `CN=c1scc(C)n1/N=C/c1ccc2c(c1)OCO2`, the “activity change, negative = inhibition” value was -29.4%.

Regarding `O=S(c1cc(Cl)cc(Cl)c1O)c1cc(Cl)cc(Cl)c1O`, the Potency is 1.35 µM (active).

On to `O=C(Cc1ccccc1F)Nc1cccc(S(=O)(=O)N2CCCCC2)c1`, for which the “activity change, negative = inhibition” value is -11.9%.

Take `CCc1ccc2oc(-c3ccc(OC)cc3)cc(=Nc3c(C)n(C)n(-c4ccccc4)c3=O)c2c1`: the Potency is 16.9 µM (active).

As for `O=C(CSc1ccc(-c2ccccn2)nn1)Nc1cccc(F)c1`, the Potency was 3.79 µM (active).

For the compound `CC1=CC(C)(C)Nc2ccc(OC(=O)CN3C(=O)c4ccccc4C3=O)cc21`, the “activity change, negative = inhibition” value is -11.5%.

For `Cc1c(NC(=O)/C(C#N)=C/c2ccc(-c3cc(Cl)ccc3Cl)o2)c(=O)n(-c2ccccc2)n1C`, the Potency was 7.57 µM (active).

As to `COc1cc(/C=C2\C(C)=C(C#N)c3nc(N)c(C#N)c(C)c32)ccc1OCC(=O)O`, the Potency was 16.9 µM (active).

With `CC1CS(=O)(=O)CCN1N=Cc1ccc([N+](=O)[O-])o1` (centres undefined), the “activity change, negative = inhibition” value is -2.82%.

Take `CC(C)CCNC(=O)c1onc(CSc2ccncc2)c1C(=O)NCCC(C)C`: the “activity change, negative = inhibition” value was -9.87%.

Regarding `CCOC(=O)C1CCN(C2=C(NS(=O)(=O)c3ccc(Br)cc3)C(=O)c3ccccc3C2=O)CC1`, the Potency was 3.79 µM (active).

Consider `CN(C)C(C)(C)C#CC(O)(c1ccccc1)c1ccccc1`, for which the “activity change, negative = inhibition” value is -3.24%.

On to `CCN1C(=O)/C(=C2/C=Cc3ccccc3N2CC)SC1=S`, for which the Potency was 3.79 µM (active).

For the compound `O=C(CC1(O)C(=O)Nc2ccccc21)c1ccccc1` (centres undefined), the “activity change, negative = inhibition” value was 0.66%.

Consider `COc1cc(NC(=O)CN2C(=O)CSc3ccc(S(=O)(=O)N4CCCC4)cc32)cc(OC)c1`, for which the Potency was 5.36 µM (active).

On to `CCN(CC)CCNC(=O)c1ccc(N)cc1`, for which the “activity change, negative = inhibition” value is -4.89%.

As for `Cc1ccc(-n2[nH]c(C)c(C=Nc3ccc(S(=O)(=O)Nc4nccs4)cc3)c2=O)cc1C`, the Potency is 8.49 µM (active).

Take `COc1cc2nc(/C=C/c3ccc(N(C)C)cc3)sc2cc1SC`: the Potency is 19 µM (active).

For `Cc1ccccc1Nc1c(-c2ccccn2)nc2ccccn12`, the Potency was 2.39 µM (active).

For the compound `CCOc1ccc2nc(N3CCCC(C(=O)N4CCN(CC)CC4)C3)sc2c1` (centres undefined), the “activity change, negative = inhibition” value is -10%.

With `O=S(=O)(O)c1ccc2c(N=Nc3ccc(S(=O)(=O)O)c4ccccc34)c(O)c(S(=O)(=O)O)cc2c1`, the Potency was 7.57 µM (active).

With `CC1(C)Nc2cccc3c(N=Nc4ccc(N=Nc5ccccc5)c5ccccc45)ccc(c23)N1`, the Potency was 3.01 µM (active).

Take `CCCc1nc(N2CCN(C)CC2)c2sc(=S)n(-c3ccccc3)c2n1`: the “activity change, negative = inhibition” value was -21.6%.

Take `O=C(CSc1ccc2nnc(-c3ccccn3)n2n1)Nc1ccccc1F`: the Potency was 12 µM (active).

For the compound `COc1cc(NC(=O)c2ccccc2Cl)ccc1NC(=O)c1cccs1`, the “activity change, negative = inhibition” value is -14.2%.

As to `COc1ccc(-c2nnc(NC(=O)c3ccc(S(=O)(=O)N(C)CC4CCCO4)cc3)o2)c(OC)c1` (centres undefined), the Potency is 21.3 µM (active).

`O=C(C1=C(O)C(=O)N(c2nc3ccc(Cl)cc3s2)C1c1ccco1)c1ccco1` (centres undefined): the Potency is 16.9 µM (active).

As for `Cc1cc(C(=O)COC(=O)c2cccnc2Cl)c(C)n1-c1c(C)n(C)n(-c2ccccc2)c1=O`, the “activity change, negative = inhibition” value was -6.15%.

As for `c1ccc2c(c1)nc(Nc1ccc(N3CCCCC3)cc1)c1nncn12`, the Potency was 16.9 µM (active).

With `CCC(C)c1ccc2oc(-c3ccc(NC(=O)c4ncn[nH]4)cc3)nc2c1` (centres undefined), the Potency is 15.1 µM (active).

Take `CC(=O)Nc1ccc2nc(C3CC3)n(Cc3ccc(Cl)cc3)c(=O)c2c1`: the “activity change, negative = inhibition” value was -22.3%.

`O=C(O)CCN1C(=O)/C(=C/c2ccc(-c3nc4ccccc4s3)o2)SC1=S`: the Potency was 3.79 µM (active).

Take `CN(C)c1ccc(C2C=Cc3ccccc32)c2ccccc12` (centres undefined): the Potency is 9.53 µM (active).

Consider `COc1ccccc1C(=O)Nc1c[nH]c(=O)[nH]c1=O`, for which the “activity change, negative = inhibition” value was -25.1%.

`COc1cc(NC(=O)c2cccs2)c(OC)cc1NC(=O)CCn1nnc2ccccc21`: the Potency is 16.9 µM (active).

`O=C(O)c1ccc2c(c1)C(=O)N(c1cccc(-c3nc4ccccc4s3)c1)C2=O`: the “activity change, negative = inhibition” value was -13.9%.

In the case of `CC(=O)Nc1ccc(S(=O)(=O)Nc2ccc(N3CCCCC3)cc2)cc1`, the Potency was 8.49 µM (active).

`CN(C)c1ccc(C(=C2C=CC(=[N+](C)C)C=C2)c2c(O)c(S(=O)(=O)[O-])cc3cc(S(=O)(=O)O)ccc23)cc1`: the Potency was 7.57 µM (active).

As to `Cc1cc(/C=C2\C(=N)N3N=C(CC(=O)N4CCOCC4)SC3=NC2=O)c(C)n1Cc1ccccc1`, the “activity change, negative = inhibition” value is -27.6%.

In the case of `CCOC(=O)c1c2ccc(OCC(=O)NN)cc2n2ccccc12`, the “activity change, negative = inhibition” value is -27%.

On to `O=[N+]([O-])c1ccc([N+](=O)[O-])c(Nc2ccc(N3CCOCC3)cc2)c1`, for which the Potency is 10.7 µM (active).

In the case of `CC1CCc2c(sc(NC(=O)/C=C/c3cccs3)c2C(=O)O)C1` (centres undefined), the Potency was 19 µM (active).

`S=C(Nc1ccc2c(c1)OCCO2)Nc1ccc2c(c1)OCO2`: the “activity change, negative = inhibition” value is -21.9%.

On to `O=C(O)/C=C/C(=O)Nc1ccc2c(c1)C(=O)c1ccccc1C2=O`, for which the Potency was 16.9 µM (active).

For the compound `Cc1cccc(C#Cc2ccccc2)n1`, the “activity change, negative = inhibition” value is 10.3%.

In the case of `CCN(CC)c1ccc(/C=C/c2c(C)cnc3ccc(C)cc23)cc1`, the Potency is 8.49 µM (active).

As for `Cc1cccc(NC(=S)N(CCN2CCOCC2)Cc2cc3cc4c(cc3[nH]c2=O)OCCO4)c1`, the “activity change, negative = inhibition” value is -16.9%.

Turning to `O=C(O)c1cc(-c2ccc(/C=C3\NC(=O)N(c4ccc(Cl)cc4)C3=O)o2)ccc1Cl`, the Potency is 8.49 µM (active).

Regarding `Cn1nc(C(=O)Nc2nc3ccccc3[nH]2)c2ccccc2c1=O`, the Potency is 16.9 µM (active).

For the compound `CCn1ccnc1CNCc1cn(-c2cc(C)ccc2C)nc1-c1ccccc1`, the Potency was 15.1 µM (active).

As to `CC1=NN(c2ccccc2)C(=O)/C1=C\C=C1/N(C)c2ccccc2C1(C)C`, the Potency is 7.57 µM (active).

For `CCc1ccc2[nH]c3nc(SCC(=O)NCC4CCCO4)nnc3c2c1` (centres undefined), the Potency was 6.01 µM (active).

With `COC1=C(Nc2ccc(OC)cc2)C(=O)c2ccccc2C1=O`, the Potency is 6.01 µM (active).

In the case of `CCc1ccc(-c2csc(NC(=O)C3CC(=O)N(c4ccc5c(c4)OCCO5)C3)n2)cc1` (centres undefined), the “activity change, negative = inhibition” value is -19.7%.

As to `CC(=O)Nc1ccc(S(=O)(=O)N2C3CCCC2CC(NC(=O)C2CCCCC2)C3)cc1` (centres undefined), the “activity change, negative = inhibition” value is -9.63%.

Regarding `COc1ccc(N(CC(=O)Nc2cccc(C(C)=O)c2)S(=O)(=O)c2ccc(NC(C)=O)cc2)cc1`, the “activity change, negative = inhibition” value was -23.4%.

Take `Cc1ccccc1C(=O)NC(=S)Nc1ccccc1N1CCCC1`: the Potency was 13.5 µM (active).

Consider `CCOc1ccc(NC(=O)C2CC(=O)N(CCc3ccc(OC)c(OC)c3)C2)cc1OCC` (centres undefined), for which the Potency is 12 µM (active).

As to `O=[S+]([O-])([O-])c1ccc2c(c1)cc([S+](=O)([O-])[O-])c1nn(-c3ccc(/C=C/c4ccc(-n5nc6c([S+](=O)([O-])[O-])cc7cc([S+](=O)([O-])[O-])ccc7c6n5)cc4[S+](=O)([O-])[O-])c([S+](=O)([O-])[O-])c3)nc12`, the Potency is 6.75 µM (active).

As for `Nc1nc2cc3ccccc3cc2[nH]c1=O`, the “activity change, negative = inhibition” value was -10.3%.

As for `CC(C)[C@H](NC(=O)c1ccccc1)C(=O)NC1CCCCCCC1`, the “activity change, negative = inhibition” value was -2.97%.

`Cc1ccc(NC(=O)c2[nH]cnc2C(=O)NN)cc1`: the Potency was 15.1 µM (active).

In the case of `Cc1ccccc1NC(=O)CSc1ccc(-c2ccccn2)nn1`, the Potency is 4.26 µM (active).

On to `COc1ccc(C(=O)Nc2nnc(-c3ccccc3)o2)cc1OC`, for which the Potency was 19 µM (active).

In the case of `O=c1c(O)c(-c2ccc(O)cc2O)oc2cc(O)cc(O)c12`, the Potency is 8.49 µM (active).

Consider `Cc1c(CCC(=O)O)c(=O)oc2c(C)c(OCc3cc4c(cc3Cl)OCO4)ccc12`, for which the Potency was 9.53 µM (active).

Regarding `S=C(NC1CC1)NC1CCCc2ccccc21` (centres undefined), the “activity change, negative = inhibition” value was -11.4%.
